# According to PubChem BioAssay (EPA / NIEHS):
# Results filed as inconclusive are left out. Activity calls are given as the source filed them. The calls were made as follows: active = hit-call score of the fitted dose curve at least 0.9, where 1 is the maximum; inconclusive = response in the unintended direction; inactive = score below 0.9.
# Key:
# [1] = ACEA_AR_agonist_AUC_viability: ACEA Biosciences xCELLigence Real-Time Cell Analysis on Androgen Receptor Agonism for Viability (AID 2283775);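 as to AC50: viability read 80 hours after compound addition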
# Method in brief: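 Viability endpoint from xCELLigence impedance in 22Rv1 prostate cells at 80 h. Eight-point series, 100 uM maximum final.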
# [2] = ACEA_AR_antagonist_AUC_viability: ACEA Biosciences xCELLigence Real-Time Cell Analysis on Androgen Receptor Antagonism for Viability (AID 2283776);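 also: 22Rv1 human prostate cancer cells growing on impedance electrode plates; area under impedance growth curve at 80 h after dosing as viability; hits lower the growth signal relative to DMSO meaning cytotoxicity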
# Method in brief: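 Impedance read-out (RT-CES): area under growth curve at 80 h post-dose, loss of signal scored vs DMSO baseline. 22Rv1 cells; 8-pt 1:4 series, top 100 uM final, ≤0.5% DMSO; biological duplicate.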
# [3] = ArunA_Migration_hNP: ArunA Biomedical's Oris Neuroprogenitor (hNP) Cell Migration Assay (AID 2283754)
# Method in brief: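 Readout is calcein-AM fluorescence (ex494/em517) of cells migrating into the detection zone, relative to DMSO. hNP1 cells (H9-derived) grown on Matrigel behind stoppers 16 h, then stoppers pulled and chemical applied 72 h; cytochalasin D as control.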
# [4] = ArunA_NOG_NucleusCount: ArunA Biomedical's Neurite Outgrowth (NOG) Assay for Nucleus Count (AID 2283756)
# Method in brief: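 Viable neuron count, from Hoechst nuclei passing size and intensity gates, imaged at 20x on differentiated H9-derived human neurons. Exposure lasted 48 h from seeding; activity was scored relative to DMSO.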
# [5] = ArunA_NOG_NeuritesPerNeuron: ArunA Biomedical's Neurite Outgrowth (NOG) Assay for Neurites Per Neuron (AID 2283758)
# Method in brief: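 Differentiated human H9-derived neurons exposed to chemicals for 48 h from seeding, then stained with Hoechst and βIII-tubulin/DyLight 488. Automated imaging counted neurites (processes >10 um) per valid neuron; loss of signal versus DMSO scored.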
# [6] = ArunA_NOG_BranchPointsPerNeurite: ArunA Biomedical's Neurite Outgrowth (NOG) Assay for Branch Points Per Neurite (AID 2283759)
# Method in brief: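 Automated image analysis traced neurites (processes >10 um) from valid cell bodies after Hoechst and βIII-tubulin staining. hNN cells from H9 embryonic stem cells, 48 h exposure. Fitted bidirectionally against DMSO.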
# [7] = tested on: zebrafish Estrogen Receptor (ESR2B), gene 317733; assay: ATG_zfER2b_XSP1: Attagene TRANS-FACTORIAL Multi-Species (XSP1) HepG2 Assay for zebrafish Estrogen Receptor (ESR2B) (AID 2283773)
# Method in brief: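 Medium contained 3 nM 6-alpha-fluorotestosterone. Reporter mRNA induction by exogenous zebrafish ER2b-Gal4 chimera was read 24 h post-dose in transiently transfected HepG2 cells, using RT-PCR, fluorescent labelling, HpaI digestion and capillary electrophoresis.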
# [8] = molecular target: chicken Estrogen Receptor (ESR1), ESR1 (gene 396099) (UniProt P06212); assay: ATG_chERa_XSP1: Attagene TRANS-FACTORIAL Multi-Species (XSP1) HepG2 Assay for chicken Estrogen Receptor (ESR1) (AID 2283779)
# Method in brief: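 Trans-activation of an exogenous chicken ERα–Gal4 chimera read as reporter transcript (RT-PCR, fluorescent labeling, capillary electrophoresis) after 24 h compound exposure of transfected HepG2; medium held 3 nM 6-alpha-fluorotestosterone. Positive-direction fit against DMSO.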
# [9] = molecular target: Estrogen receptor (Homo sapiens) (UniProt P03372); assay: ATG_hERa_XSP1: Attagene TRANS-FACTORIAL Multi-Species (XSP1) HepG2 Assay for human Estrogen Receptor (ESR1) (AID 2283780)
# Method in brief: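 Reporter transcripts from multiplexed GAL4-UAS units driven by NR-Gal4 chimeras in transiently transfected HepG2 were measured by RT-PCR with capillary electrophoresis 24 h post-dose, with 3 nM 6-alpha-fluorotestosterone present; gain-of-signal relative to DMSO.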
# [10] = ACEA_ER_AUC_viability: ACEA Biosciences xCELLigence Real-Time Cell Analysis on Estrogen Receptor Agonism for Viability (AID 2283782);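 also: hit means loss of impedance signal meaning reduced cell growth or viability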
# Method in brief: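 Viability endpoint: reduced impedance area under the curve relative to DMSO, recorded by real-time electrode sensing over ~80 h of continuous exposure. Duplicate plates of T47D in hormone-depleted medium; eight concentrations, 1:4 dilutions, 100 uM maximum.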
# [11] = tested on: chicken Androgen Receptor (AR), gene 422165; assay: ATG_chAR_XSP1: Attagene TRANS-FACTORIAL Multi-Species (XSP1) HepG2 Assay for chicken Androgen Receptor (AR) (AID 2283768)
# Method in brief: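 Reporter mRNA read by RT-PCR with fluorescent labelling and capillary electrophoresis 24 h after chemical dosing of transiently transfected HepG2 cells. Chicken AR-Gal4 chimera, partially stimulated with 3 nM 6-alpha-fluorotestosterone; activity fitted upward relative to DMSO.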
# [12] = tested on: frog Androgen Receptor (AR), gene 399456; assay: ATG_frAR_XSP1: Attagene TRANS-FACTORIAL Multi-Species (XSP1) HepG2 Assay for frog Androgen Receptor (AR) (AID 2283770)
# [13] = tested on: zebrafish Androgen Receptor (AR), gene 100005148; assay: ATG_zfAR_XSP1: Attagene TRANS-FACTORIAL Multi-Species (XSP1) HepG2 Assay for zebrafish Androgen Receptor (AR) (AID 2283771)
# Method in brief: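 Gain-of-signal versus DMSO was measured as reporter transcripts quantified by RT-PCR, fluorescent labelling and capillary electrophoresis after 24 h chemical exposure. The cells were HepG2 expressing a chimeric zebrafish AR-GAL4, co-stimulated with 3 nM 6-alpha-fluorotestosterone.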
# [14] = tested on: frog Estrogen Receptor (ESR2), gene 100174814; assay: ATG_frER2_XSP1: Attagene TRANS-FACTORIAL Multi-Species (XSP1) HepG2 Assay for frog Estrogen Receptor (ESR2) (AID 2283774)
# Method in brief: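 Reporter mRNA from a multiplexed TRANS system, measured by RT-PCR with fluorescent labelling and capillary electrophoresis, 24 hours after chemical exposure. Human HepG2 liver cells carried exogenous frog ER-Gal4 chimera; medium included 3 nM 6-alpha-fluorotestosterone; increases versus DMSO analysed.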
# [15] = tested on: frog Estrogen Receptor (ESR1), gene 398734; assay: ATG_frER1_XSP1: Attagene TRANS-FACTORIAL Multi-Species (XSP1) HepG2 Assay for frog Estrogen Receptor (ESR1) (AID 2283777)
# Method in brief: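 HepG2 cells transiently transfected with GAL4-UAS reporter units and frog ER–Gal4 chimera were dosed for 24 h with 3 nM 6-alpha-fluorotestosterone present. Reporter mRNA was measured by RT-PCR and capillary electrophoresis; gain of signal fitted versus DMSO.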
# [16] = tested on: zebrafish Estrogen Receptor (ESR2A), gene 317734; assay: ATG_zfER2a_XSP1: Attagene TRANS-FACTORIAL Multi-Species (XSP1) HepG2 Assay for zebrafish Estrogen Receptor (ESR2A) (AID 2283778)
# Method in brief: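 Reporter transcripts were quantified by RT-PCR, 6-FAM labelling, HpaI digestion and capillary electrophoresis after 24 h dosing. The cells were HepG2 transiently carrying a zebrafish ER2a–Gal4 construct plus multiplexed UAS reporters; medium contained 3 nM 6-alpha-fluorotestosterone.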
# [17] = tested on: turtle Estrogen Receptor (ESR1), gene 101933533; assay: ATG_trERa_XSP1: Attagene TRANS-FACTORIAL Multi-Species (XSP1) HepG2 Assay for turtle Estrogen Receptor (ESR1) (AID 2283781)
# Method in brief: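 Transactivation measured 24 h post-dose as reporter mRNA (RT-PCR, fluorescent capillary electrophoresis) from an NR-Gal4 turtle ER construct in HepG2. Medium included 3 nM 6-alpha-fluorotestosterone; increase over DMSO fitted.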
# Chain of chicken Estrogen Receptor (ESR1), ESR1 (gene 396099) (P06212 whole entry, looked up, the tested form may be a part): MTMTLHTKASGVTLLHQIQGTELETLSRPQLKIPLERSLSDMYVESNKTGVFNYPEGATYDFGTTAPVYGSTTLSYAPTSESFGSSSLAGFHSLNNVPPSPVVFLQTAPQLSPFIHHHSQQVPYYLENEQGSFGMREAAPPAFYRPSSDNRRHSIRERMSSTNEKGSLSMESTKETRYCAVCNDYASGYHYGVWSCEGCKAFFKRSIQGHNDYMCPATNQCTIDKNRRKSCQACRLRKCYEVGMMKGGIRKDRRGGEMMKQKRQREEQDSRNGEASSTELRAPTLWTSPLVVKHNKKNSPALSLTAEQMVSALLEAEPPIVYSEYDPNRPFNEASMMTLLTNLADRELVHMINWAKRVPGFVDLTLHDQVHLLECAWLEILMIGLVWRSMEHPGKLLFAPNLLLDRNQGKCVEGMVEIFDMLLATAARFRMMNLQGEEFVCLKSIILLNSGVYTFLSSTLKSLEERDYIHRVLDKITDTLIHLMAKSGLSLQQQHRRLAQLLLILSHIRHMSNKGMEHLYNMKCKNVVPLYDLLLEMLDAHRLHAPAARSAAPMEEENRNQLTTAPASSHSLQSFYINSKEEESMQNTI
# Chain of Estrogen receptor (Homo sapiens) (P03372 whole entry, looked up, the tested form may be a part): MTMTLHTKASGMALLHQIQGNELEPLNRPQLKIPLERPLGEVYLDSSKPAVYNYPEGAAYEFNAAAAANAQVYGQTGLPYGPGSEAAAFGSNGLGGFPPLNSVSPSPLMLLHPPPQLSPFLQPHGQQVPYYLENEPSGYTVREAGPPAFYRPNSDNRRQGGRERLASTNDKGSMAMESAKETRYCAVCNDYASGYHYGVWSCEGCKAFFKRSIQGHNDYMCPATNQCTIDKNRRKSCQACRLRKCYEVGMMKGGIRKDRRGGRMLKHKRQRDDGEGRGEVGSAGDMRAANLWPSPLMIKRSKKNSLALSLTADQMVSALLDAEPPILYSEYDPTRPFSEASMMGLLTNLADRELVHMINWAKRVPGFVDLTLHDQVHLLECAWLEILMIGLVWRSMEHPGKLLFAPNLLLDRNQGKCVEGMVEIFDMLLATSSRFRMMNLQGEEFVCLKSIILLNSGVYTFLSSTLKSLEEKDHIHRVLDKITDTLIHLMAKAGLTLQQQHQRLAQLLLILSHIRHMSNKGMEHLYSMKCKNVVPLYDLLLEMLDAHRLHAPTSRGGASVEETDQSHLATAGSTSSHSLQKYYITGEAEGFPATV
smiles,measurement,setting,value
Oc1ccc(-c2ccccc2)cc1,outcome,[1],inactive
same,AC50,[2],1.1 µM (active)
NNC(=S)NN,outcome,[1],inactive
same,outcome,[2],inactive
CC(C)c1cccc(C(C)C)c1O,outcome,[1],inactive
same,outcome,[2],inactive
ClC1(Cl)C2(Cl)C3(Cl)C4(Cl)C(Cl)(Cl)C5(Cl)C3(Cl)C1(Cl)C5(Cl)C24Cl (configuration not stated),outcome,[3],inactive
same,outcome,[4],inactive
same,outcome,[5],inactive
same,outcome,[6],inactive
same,outcome,[2],inactive
CCC(=O)C(CC(C)N(C)C)(c1ccccc1)c1ccccc1 (configuration not stated),AC50,[1],22.3 µM (active)
same,AC50,[2],32.9 µM (active)
CCOP(=S)(OCC)Oc1nc(Cl)c(Cl)cc1Cl,AC50,[1],83.9 µM (active)
same,AC50,[2],63.3 µM (active)
COP(=O)(OC)O/C(=C\Cl)c1cc(Cl)c(Cl)cc1Cl,AC50,[7],73.9 µM (active)
same,outcome,[8],inactive
same,outcome,[9],inactive
same,AC50,[10],58.1 µM (active)
C[C@]12CCC(=O)C[C@@H]1CC[C@@H]1[C@@H]2CC[C@]2(C)[C@@H](O)CC[C@@H]12,AC50,[11],282 nM (active)
same,AC50,[12],177 nM (active)
same,AC50,[13],35.8 nM (active)
same,AC50,[7],1 µM (active)
same,AC50,[14],1.31 µM (active)
same,outcome,[15],inactive
same,AC50,[16],851 nM (active)
same,outcome,[8],inactive
same,outcome,[17],inactive
O=S(=O)(c1ccc(Cl)cc1)c1ccc(Cl)cc1,outcome,[1],inactive
same,outcome,[2],inactive
Cc1ccc(N)cc1Cl,outcome,[1],inactive
same,outcome,[2],inactive
OCc1ccco1,outcome,[1],inactive
same,outcome,[2],inactive
O=C1C2(Cl)C3(Cl)C4(Cl)C(Cl)(Cl)C5(Cl)C3(Cl)C1(Cl)C5(Cl)C24Cl (configuration not stated),AC50,[7],1.93 µM (active)
same,AC50,[14],2.24 µM (active)
same,AC50,[2],7.14 µM (active)
same,AC50,[15],271 nM (active)
same,AC50,[8],28.4 nM (active)
same,AC50,[17],383 nM (active)
CCOC(=O)Nc1cccc(OC(=O)Nc2ccccc2)c1,outcome,[1],inactive
same,outcome,[2],inactive
